Pf Dd2 growth – inhibitors of Plasmodium falciparum Dd2 growth. P. falciparum Dd2 growth, SYBR Green, 72 h; stronger effect = lower value. activity change, % at 10 µM. actives 2.3% (n = 94,000). AID 1159554; in the data active = activity change below about -80%; inconclusive = no clear call, values can overlap the other calls
C diff growth – inhibitors of Clostridium difficile growth; Clostridium difficile clinical isolate growth, OD600, 24 h; stronger effect = lower value; growth activity, negative = inhibition, % at 16 µg/mL (by protocol); actives 0.25% (n = 86,000); AID 1259249;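 active = mean growth activity at or below -80% and every replicate also at or below -80%; inconclusive = mean at or below -80% but some replicate above -80%; inactive = mean growth activity above -80%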;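 note: 0% = DMSO wells and -100% = levofloxacin 16 µg/mL wells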
T cruzi growth – T. cruzi proliferation inhibition; inhibition, % at 8.34 µM; actives 5.9% (n = 77,000); T. cruzi beta-gal in NIH3T3, GalScreen luminescence, 90 h;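 active = mean inhibition above about 93%, with at least 55% of replicates each passing it, limit read from the data, passing the limit was not always enough; inconclusive = only one of those two conditions holds; inactive = neither condition holds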
Numbers without * were called inactive; ? = inconclusive; / = no result shown; ! = not active in a repeat. A selection: hits, their analogues and other compounds. The true share with any hit is near 6.8%.

SMILES	Pf Dd2 growth	C diff growth	T cruzi growth
COc1ccc(S(=O)(=O)NC[C@H]2CC[C@H]3[C@H](CN3Cc3cc(F)ccc3F)O2)cc1	7	-4	/
C[C@H](CO)N1C[C@H](C)[C@@H](CN(C)C(=O)c2ccncc2)OCCCC[C@H](C)Oc2ccc(NS(=O)(=O)c3ccccc3)cc2C1=O	2	/	-38
O=C(C[C@@H]1CC[C@H]2NC[C@H](O)COC[C@@H]2O1)NCCN1CCCC1	8	-8	/
C[C@H](CO)N1C[C@H](C)[C@H](CN(C)CC2CC2)Oc2ccc(NC(=O)C3CC3)cc2CC1=O	9	0	24
CC(=O)Nc1ccc2c(c1)C(=O)N(C)[C@H]1CC[C@H](CC(=O)Nc3cn(C)nc3C)O[C@@H]1CO2	6	-6	48
Cc1ccc(S(=O)(=O)Nc2ccc3c(c2)CC(=O)N([C@H](C)CO)C[C@H](C)[C@H](CN(C)Cc2ccc(C(=O)Nc4ccccc4N)cc2)O3)cc1	-88*	-5	76
COc1ccccc1S(=O)(=O)N(C)C[C@@H]1OCc2ccccc2-c2c(n(C)c3ccccc23)C(=O)N([C@@H](C)CO)C[C@@H]1C	-93*	1	41
Cc1ccc(S(=O)(=O)Nc2ccc3c(c2)C(=O)N([C@H](C)CO)C[C@H](C)[C@@H](CN(C)Cc2ccc(C(=O)O)cc2)OCCCC[C@@H](C)O3)cc1	-5	/	-65
COc1ccc(NC(=O)Nc2ccc3c(c2)C(=O)N([C@@H](C)CO)C[C@@H](C)[C@H](CN(C)C(=O)Nc2ccc(F)cc2)OCCCC[C@H](C)O3)cc1	-4	-2	/
C[C@H]1CCCCO[C@@H](CN(C)S(=O)(=O)c2ccccc2)[C@@H](C)CN([C@@H](C)CO)C(=O)c2cc(NC(=O)Nc3ccccc3)ccc2O1	-66	/	84
C[C@@H]1CN([C@@H](C)CO)C(=O)c2cc(NC(=O)Nc3ccc(F)cc3)ccc2O[C@@H](C)CCCCO[C@H]1CN(C)CC1CC1	-22	10	81
COc1ccc(S(=O)(=O)Nc2ccc3c(c2)CC(=O)N([C@@H](C)CO)C[C@H](C)[C@H](CN(C)S(=O)(=O)c2ccc(OC)cc2)O3)cc1	-86*	5	3
Cc1ccc(S(=O)(=O)Nc2ccc3c(c2)C(=O)N([C@@H](C)CO)C[C@H](C)[C@@H](CN(C)S(=O)(=O)c2cccs2)O3)cc1	6	-6	-56
C[C@@H]1CCCCO[C@H](CN(C)C(=O)Nc2ccc(C(F)(F)F)cc2)[C@H](C)CN([C@H](C)CO)C(=O)c2cc(NS(=O)(=O)c3ccccc3)ccc2O1	-86*	9	98
COCC(=O)N1CC(=O)N2[C@H](CO)[C@@H](c3ccc(C#CC4CC4)cc3)[C@H]2C1	26	11	/
C[C@@H]1CN([C@H](C)CO)C(=O)c2cc(/C=C/c3ccccc3)cnc2O[C@@H]1CN(C)C(=O)C1CCCCC1	-71	-8	30
C[C@@H]1CN([C@@H](C)CO)C(=O)c2cc(NC(=O)Nc3ccccc3)ccc2O[C@@H](C)CCCCO[C@@H]1CN(C)S(=O)(=O)c1ccc(Cl)cc1	-87*	/	-120
Cc1ccc(S(=O)(=O)Nc2cccc3c2O[C@H](CN(C)S(=O)(=O)c2ccc(C)cc2)[C@H](C)CN([C@@H](C)CO)C3=O)cc1	-6	-11	/
C[C@@H]1CCCCO[C@@H](CN(C)C(=O)Nc2ccc(C(F)(F)F)cc2)[C@H](C)CN([C@H](C)CO)C(=O)c2cc(NS(=O)(=O)c3ccc(F)cc3)ccc2O1	-36	4	83
O=C(NCC(F)(F)F)[C@H]1[C@H](CO)[C@H]2Cn3c(cccc3=O)[C@@H]1N2C(=O)C1CCC1	18	1	3
C[C@@H]1CN([C@@H](C)CO)C(=O)c2cc(NC(=O)CCC(F)(F)F)ccc2O[C@@H]1CN(C)CC1CC1	44	-3	2
O=C([C@@H]1[C@@H](CO)[C@@H]2Cn3c(ccc(-c4cccnc4)c3=O)[C@H]1N2CCC(F)(F)F)N1CCCCC1	9	0	-9
C[C@H]1CN([C@@H](C)CO)S(=O)(=O)c2ccc(C#Cc3ccccc3)cc2O[C@H]1CN(C)C(=O)Cc1ccccn1	-86*	-3	69
CN1C(=O)c2cc(NC(=O)c3cccc(F)c3)ccc2OC[C@H]2O[C@H](CC(=O)NCc3ccccc3)CC[C@@H]21	-30	6	-13
C[C@H](CO)N1C[C@H](C)[C@H](CN(C)C(=O)Nc2ccc(C(F)(F)F)cc2)Oc2c(NC(=O)CCCCCC(=O)Nc3ccccc3N)cccc2C1=O	-89*	-12	/
SMILES	Pf Dd2 growth	C diff growth	T cruzi growth
C[C@@H]1CCCCO[C@H](CN(C)C(=O)CCCN(C)C)[C@H](C)CN([C@H](C)CO)C(=O)c2cc(NC(=O)Nc3cccc4ccccc34)ccc2O1	-86*	5	79
C[C@H](CO)N1C[C@H](C)[C@@H](CN(C)C(=O)Nc2ccc(C(F)(F)F)cc2)OCCCC[C@H](C)Oc2ccc(NC(=O)Nc3ccc(F)cc3)cc2C1=O	-38	2	119*
C[C@H]1CN([C@@H](C)CO)C(=O)c2c(c3ccccc3n2C)-c2ccccc2CO[C@H]1CN(C)S(=O)(=O)c1ccc(C(F)(F)F)cc1	-91*	-5	/
C[C@H](CO)N1C[C@H](C)[C@@H](CN(C)Cc2ccncc2)OCCCC[C@H](C)Oc2ccc(NC(=O)C3CCCCC3)cc2C1=O	-8	-4	28
C/C=C/c1ccc2c(c1)O[C@H](CN(C)C(=O)Nc1cccc(F)c1)[C@H](C)CN([C@@H](C)CO)S2(=O)=O	31	2	93
COc1ccc(C#Cc2ccc([C@H]3[C@@H](CO)N4CCCCN(C(=O)Nc5cccc(F)c5)C[C@H]34)cc2)cc1	?	-89*	66
Cc1ccc(S(=O)(=O)Nc2ccc3c(c2)C(=O)N([C@@H](C)CO)C[C@@H](C)[C@@H](CN(C)Cc2ccc4c(c2)OCO4)OCCCC[C@@H](C)O3)cc1	-67	-4	45
C[C@H](O)C#Cc1ccc([C@@H]2[C@@H](CO)N3CCCCN(C(=O)c4ccc(F)cc4)C[C@@H]23)cc1	5	0	41
Cc1noc(C)c1NC(=O)N(C)C[C@H]1Oc2ccc(N(C)C)cc2C(=O)N([C@@H](C)CO)C[C@H]1C	10	0	25
COc1ccc(CN(C)C[C@@H]2OCCCC[C@H](C)Oc3ccc(NS(=O)(=O)c4c(C)noc4C)cc3C(=O)N([C@H](C)CO)C[C@H]2C)cc1	-33	2	/
COc1cccc(-c2cnc3c(c2)C(=O)N([C@H](C)CO)C[C@@H](C)[C@@H](CN(C)CC2CC2)O3)c1	-43	/	23
C[C@H](CO)N1C[C@H](C)[C@@H](CN(C)CC2CCCCC2)OCCCC[C@H](C)Oc2ccc(NC(=O)Cc3ccccc3)cc2C1=O	-43	21	93
C[C@@H]1CN([C@@H](C)CO)C(=O)c2cccc(NC(=O)C3CCCCC3)c2O[C@H]1CN(C)S(=O)(=O)c1cn(C)cn1	7	/	26
C[C@@H]1CN([C@@H](C)CO)C(=O)c2cc(NC(=O)C3CCCCC3)ccc2O[C@@H](C)CCCCO[C@H]1CN(C)C(=O)C1CCCCC1	-63	0	-88
CO[C@H]1CN(C)C(=O)c2ccc(NC(=O)Nc3ccccc3)cc2OC[C@H](C)N(C(=O)CC2CC2)C[C@H]1C	-29	/	-24
O=C(c1ccccc1)N1CC[C@@H]2[C@H](CO)Nc3ccc(C#Cc4cccc(F)c4)cc3[C@@H]21	-11	-1	46
COc1ccc2c3c([nH]c2c1)[C@H](CO)N(Cc1cccc(Cl)c1)CC31CN(C(C)=O)C1	-83*	4	/
Cc1ccc(S(=O)(=O)N(C)C[C@@H]2Oc3ccc(NC(=O)Cc4cn(C)c5ccccc45)cc3CC(=O)N([C@H](C)CO)C[C@H]2C)cc1	-48	-1	9
COCc1cn([C@H]2C[C@@H]3O[C@H](CO)CC[C@@H]3O[C@@H]2CCc2ccc(-c3ccc(OC)cc3)cc2)nn1	-38	2	/

From PubChem BioAssay
